The source made the active and inactive calls. How the calls were made is not given here.
Potency means the concentration at half of the fitted maximal effect.

The test relates to HIV-1 nucleocapsid protein NCp7 (binding to TG oligonucleotide). Kind of test: HIV Nucleocapsid (AID 346).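 Further: potency is for inhibitors that block NC binding and lower polarization.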 To be noted: HIV-1 NC / fluorescein-TGTGTGTG probe, fluorescence polarization. The method in brief: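 Fluorescence polarization binding of 100 nM HIV-1 NC to 10 nM fluorescein-labelled TG4xF oligonucleotide. Buffer was Hepes pH 7.5 with 250mM NaCl, 1uM ZnCl2, TCEP and 2-mercaptoethanol. Compounds were incubated 1 hr at room temperature before the read.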
Consider `CC(C)NC(=O)N1CC[C@@]2(CCCN(S(=O)(=O)c3ccccc3)C2)C1`, for which the Potency was > 20 µM (inactive).
The value for `CCNc1ncc2nc(-c3ccccc3)c(=O)n(Cc3cccc(OC)c3)c2n1` was > 20 µM (inactive).
With `COc1ccc(-n2c(=O)c(-c3cc(F)cc(F)c3)nc3cnc(N4CCOCC4)nc32)cc1`, the Potency is > 20 µM (inactive).
The value for `N#Cc1cccc(-c2nc(NCc3cccnc3)c3ccccc3n2)c1` was > 20 µM (inactive); that for `CS(=O)(=O)N1CCC2(CCCN(Cc3ccccc3)C2)CC1` was > 20 µM (inactive); that for `c1cncc(CNc2cc(-c3ccoc3)ncn2)c1` was > 20 µM (inactive).
As for `Cc1nc2cnc(Oc3ccccc3)nc2n(C2CC2)c1=O`, the figure is > 20 µM (inactive); as for `O=C(c1cnccn1)N1CCC[C@@]2(CCN(c3ncccn3)C2)C1`, > 20 µM (inactive); as for `COc1ccc(Oc2ncc3nc(-c4cccs4)c(=O)n(-c4ccccc4)c3n2)cc1`, > 20 µM (inactive).
Take `CCNc1ncc2nc(-c3ccccc3)c(=O)n(Cc3ccc(F)cc3)c2n1`: the Potency is > 20 µM (inactive).
The value for `COc1cccc(Cn2c(=O)cnc3cnc(Nc4ccccc4)nc32)c1` was 4.95 µM (active).
As for `CN(Cc1ccco1)c1ncnc2ccc(-c3ccccc3C#N)cc12`, the figure is > 20 µM (inactive); as for `COc1ccccc1-c1ccc2ncnc(N(C)Cc3ccco3)c2c1`, > 20 µM (inactive).
The value for `CC(C)CN1CC[C@@]2(CCCN(C(=O)c3csnn3)C2)C1` was > 20 µM (inactive); that for `CS(=O)(=O)N1CCC2(CC1)CN(C(=O)Nc1cccc(C#N)c1)C2` was > 20 µM (inactive); that for `CN(C)c1ncc2nc(-c3ccc(Cl)cc3)c(=O)n(-c3ccccc3)c2n1` was > 4 µM (inactive).
Turning to `CN(C)Cc1ccccc1-c1ccc2ncnc(N(C)C)c2c1`, the Potency is > 20 µM (inactive).
The value for `N#CCCn1c(=O)c(-c2ccc(Cl)cc2)nc2cnc(N3CCOCC3)nc21` was > 20 µM (inactive); that for `Cc1nc2cnc(N3CCNCC3)nc2n(Cc2cccs2)c1=O` was > 4 µM (inactive).
In the case of `COc1ccc(C(=O)N2CCC3(CCN(Cc4ccccc4OC)CC3)CC2)cc1`, the Potency was > 20 µM (inactive).
The value for `CN(C)c1ncc2nc(-c3cc(F)cc(F)c3)c(=O)n(CCc3ccccc3)c2n1` was > 20 µM (inactive).
As for `CN(C)c1ncc2ncc(=O)n(Cc3ccc(F)cc3)c2n1`, the figure is > 20 µM (inactive); as for `CC(C)NC(=O)N1CCCC2(CCN(C(=O)c3ccncc3)CC2)C1`, > 20 µM (inactive); as for `COc1cccc(-c2cc(NCc3ccc(OC)cc3OC)ncn2)c1`, > 20 µM (inactive).
The value for `O=c1c(-c2ccccc2)nc2cnc(N3CCNCC3)nc2n1C1CC1` was > 20 µM (inactive).
In the case of `O=C(c1cnccn1)N1CCC[C@@]2(CCN(c3cccc(-c4ccccc4)c3)C2)C1`, the Potency is > 20 µM (inactive).
As for `COCC(=O)N1CCC[C@@]2(CCN(Cc3nccs3)C2)C1`, the figure is > 20 µM (inactive).
The value for `Cc1noc(C)c1-c1cncnc1NCCN1CCOCC1` was > 20 µM (inactive); that for `N#Cc1ccc(CN2CCC3(CC2)CCN(C(=O)c2ccco2)CC3)cc1` was > 20 µM (inactive); that for `COc1ccc(C(=O)N2CCC3(CC2)CN(c2ncccn2)C3)cc1` was > 20 µM (inactive).
As for `Cn1c(=O)c(-c2cccs2)nc2cncnc21`, the figure is > 20 µM (inactive).
Take `COc1cccc(Nc2ncc3nc(-c4ccc(Cl)cc4)c(=O)n(C[C@H]4CCCO4)c3n2)c1`: the Potency is > 20 µM (inactive).
As for `CCNc1ncc2nc(-c3ccc(OC)cc3)c(=O)n(CCc3ccccc3)c2n1`, the figure is > 4 µM (inactive); as for `FC(F)(F)c1ccccc1-c1nc(NCCN2CCOCC2)c2ccccc2n1`, > 20 µM (inactive).
For `CC(=O)N1CCC2(CCCN(c3ccc(-c4ccccc4)cc3)C2)CC1`, the Potency is > 20 µM (inactive).
The value for `CC(C)NC(=O)N1CCC2(CC1)CCN(C(=O)c1cccn1C)CC2` was > 20 µM (inactive); that for `Cc1noc(C)c1-c1cncnc1N1CCN(C)CC1` was > 20 µM (inactive); that for `COc1cccc(-c2nc(N3CCNCC3)c3ccccc3n2)c1` was > 20 µM (inactive).
The value for `COc1ccc(NC(=O)N2CC3(CCN(C(=O)c4csnn4)CC3)C2)cc1` was > 20 µM (inactive).
For the compound `Cc1cccc(CNc2ccnc(-c3cccc(C#N)c3)n2)c1`, the Potency is > 20 µM (inactive).

Values taken from PubChem BioAssay (NCATS).
